Experimental findings from PubChem BioAssay AID624021 (National Center for Advancing Translational Sciences (NCATS), 2012) are described below.

Results filed as inconclusive are left out. Activity calls are given as the source filed them. Calls come from the whole dose curve; as a rule, active = well fitted curve in the direction sought with a large enough effect; inconclusive = small, poorly fitted or top-dose-only effect, or another doubt; inactive = no such curve, though single readings can be large or run the other way.

Chain of Isocitrate dehydrogenase [NADP] cytoplasmic (Homo sapiens) (O75874 whole entry, looked up): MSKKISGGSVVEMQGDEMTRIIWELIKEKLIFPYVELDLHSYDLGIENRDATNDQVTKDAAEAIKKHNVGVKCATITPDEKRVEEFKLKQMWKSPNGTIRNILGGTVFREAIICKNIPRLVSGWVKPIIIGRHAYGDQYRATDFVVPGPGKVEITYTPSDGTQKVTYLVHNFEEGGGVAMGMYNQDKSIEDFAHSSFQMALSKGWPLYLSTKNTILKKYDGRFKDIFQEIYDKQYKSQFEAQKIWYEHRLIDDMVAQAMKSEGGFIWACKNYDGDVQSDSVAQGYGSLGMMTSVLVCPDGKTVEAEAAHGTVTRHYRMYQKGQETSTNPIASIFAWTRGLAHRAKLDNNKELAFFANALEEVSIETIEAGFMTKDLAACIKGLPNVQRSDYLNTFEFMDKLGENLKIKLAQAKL

This assay deals with Isocitrate dehydrogenase [NADP] cytoplasmic (Homo sapiens) (UniProt O75874). Description: qHTS for Inhibitors of mutant isocitrate dehydrogenase 1 (IDH1): WT assay for probe SAR. The note with it: WT IDH1 enzyme, NADPH diaphorase/resazurin fluorescence; series mostly up to 100 µM. The text has this:
Malignant glioblastomas (WHO grade IV), including primary and secondary glioblastomas, are among the most lethal with a median survival of one year, and unfortunately they are also the most prevalent type of brain tumors. By and large the standard of care of gliomas remains the use of the oral alkylating agent temozolomide and radiotherapy following surgical tumor resection. There is an urgent unmet medical need for novel therapeutics for gliomas. IDH mutations occur in up to 70% of grade II-IV secondary glioblastomas, and IDH1 R132H is the most prevalent mutation. […] Wild-type (WT) IDH1 catalyzes the conversion of isocitrate to -ketoglutarate with the concomitant reduction of NADP+ to NADPH. In contrast, IDH1 R132H catalyzes the conversion of -ketoglutarate to 2-hydroxyglutarate (2-HG) with the concomitant oxidation of NADPH to NADP+ [5]. Recently, a second significant advancement for the field was the finding that IDH is an oncogene, and that its metabolic product 2-HG may contribute to the pathogenesis of IDH-mutated cancers. […] Although this link to cancer is tantalizing, the direct evidence of how 2-HG drives pathogenesis of gliomas and AML remains a subject of further research. The goal of this selectivity assay is to identify small-molecule inhibitors of WT IDH1 using a biochemical assay that measures product NADPH production through the use of a diaphorase/resazurin-coupled system. Inhibition of the WT IDH1 enzymatic reaction leads to a decrease in the amount of NADPH relative to a DMSO control and a concomitant decrease in the fluorescence of the diaphorase/resazurin enzyme product resorufin at 590 nm. Compounds were screened as concentration-titration series that ranged from 100 microM to 5 nM. NIH Molecular Libraries Probe Production Network [MLPCN] NIH Chemical Genomics Center [NCGC] MLSCN Grant: R03 DA032129 PI Name: Dr. Lenny Dang
Compounds or DMSO were dispensed into black, solid 96-well plates at 1 microL/well. Then, 40 microL/well enzyme buffer was dispensed in 20 mM Tris buffer, pH 7.5, containing final concentrations of 10 mM MgCl2, 20 mM NaCl, 0.05% BSA, 2 mM beta-ME and […] WT IDH1. These were incubated at RT for 60 minutes. The substrate and detection buffer (10 microL; 20 mM Tris buffer, pH 7.5, containing final concentrations of 10 mM MgCl2, 20 mM NaCl, 0.05% BSA, 0.05 mM NADP+, 0.00053 mM diaphorase, 0.04 mM resazurin and 0.07 mM isocitrate) was added to start the enzymatic reaction. The reaction progressed for 30 minutes at RT and which point 25 microL/well of 2% SDS was added as a stop solution. Following 1 minute of shaking on an oribital shaker, the fluorescence intensity was monitored on a Spectramax M5 plate reader (Ex 544, Em 590, bodipy filter). The %Activity was determined from the corrected fluorescence values. As no specific WT IDH1 inhibitors have been identified in the literature, 1x (0.65 nM) and 0x WT IDH1 enzyme controls (untreated) were included to normalize %Activity of identified inhibitors; 0x enzyme values corresponded to 100%Activity (full inhibition), while 1x WT IDH1 enzyme values were used to normalize 0%Activity (no inhibition ). Concentration-response curves were fitted to the signals arising from the resulting fluorescence. The concentration-response curves were then classified based on curve quality (r2), response magnitude and degree of measured activity, and compounds were subsequently categorized based on their curve class. […] Keywords: Isocitrate dehydrogenase, IDH1, IDH1 R132H, 2-HG, 2-hydroxyglutarate, AML, glioma, MLSMR, MLPCN, NIH Roadmap, qHTS, NCGC
Turning to `Cc1ccccc1C(C(=O)NC1CCCC1)N(C(=O)Cc1cccs1)c1ccccc1F` (configuration not stated), the outcome was inactive.

As for `Cc1ccccc1C(C(=O)NC1CCCC1)N(C(=O)Cc1cccs1)c1ccccc1` (configuration not stated), the call was inactive.

In the case of `COc1ccc(C(C(=O)NC2CCCC2)N(C(=O)Cc2cccs2)c2cccc(F)c2)cc1OC` (configuration not stated), the outcome was inactive.

As to `Cc1ccc(C(C(=O)NC2CCCC2)N(C(=O)Cc2cccs2)c2cccc(F)c2)o1` (configuration not stated), the call was inactive.

Take `Cc1nc(C)c(C(=O)N(c2cccc(F)c2)C(C(=O)NC2CCCCC2)c2ccccc2)s1` (configuration not stated): the call was inactive.

`COc1cccc(N(C(=O)Cc2cccs2)C(C(=O)NC2CCCC2)c2ccccc2)c1` (configuration not stated): the outcome was inactive.

For `Cc1ccccc1C(C(=O)NC1CCCCC1)N(C(=O)Cc1cccs1)C(C)C` (configuration not stated), the molecule was called inactive.

Consider `O=C(NC1CCCC1)C(c1cccs1)N(C(=O)Cc1cccs1)c1cccc(F)c1` (configuration not stated), for which the molecule was classed as inactive.

Turning to `Cc1ccccc1C(C(=O)N(C)C1CCCCC1)N(C(=O)Cc1cccs1)c1cccc(F)c1` (configuration not stated), the molecule was called inactive.

With `Cc1ccccc1C(C(=O)NC1CCCCC1)N(C(=O)c1ccccn1)c1cccc(F)c1` (configuration not stated), the call was inactive.

Consider `COc1ccccc1CN(C(=O)Cc1cccs1)C(C(=O)NC1CCCCC1)c1ccccc1F` (configuration not stated), for which the outcome was inactive.

Turning to `COc1cccc(C(C(=O)NC2CCCCC2)N(C(=O)c2cccs2)c2ccc3c(c2)OCO3)c1` (configuration not stated), the outcome was inactive.

For the molecule `COc1cc(OC)cc(N(C(=O)Cc2cccs2)C(C(=O)NC2CCCC2)c2ccccc2C)c1` (configuration not stated), the molecule was classed as inactive.

Consider `O=C(NC1CCCC1)C(c1ccccc1)N(C(=O)Cc1cccs1)c1cccc(F)c1` (configuration not stated), for which the molecule was called inactive.

As for `O=C(NC1CCCCC1)C(c1ccncc1)N(C(=O)Cc1cccs1)c1cccc(F)c1` (configuration not stated), the molecule was called inactive.

For the molecule `COc1ccc(N(C(=O)C2COc3ccccc3O2)C(C(=O)NC2CCCCC2)c2ccccc2)cc1OC` (configuration not stated), the call was inactive.

Consider `Cc1ccccc1C(C(=O)NC1CCCCC1)N(C(=O)CNS(=O)(=O)c1ccccc1)c1cccc(F)c1` (configuration not stated), for which the call was inactive.

Take `O=C(NC1CCCCC1)C(C1CCCC1)N(C(=O)Cc1cccs1)c1cccc(F)c1` (configuration not stated): the outcome was inactive.

For the molecule `Cc1ccccc1C(C(=O)NC(C)(C)C)N(C(=O)Cc1cccs1)c1cccc(F)c1` (configuration not stated), the result was inactive.

On to `Cc1ccccc1C(C(=O)NCc1ccccc1)N(C(=O)Cc1cccs1)c1cccc(F)c1` (configuration not stated), for which the molecule was classed as inactive.

For the molecule `COc1ccc(N(C(=O)Cn2cnc3ccccc32)C(C(=O)NC2CCCCC2)c2ccccc2)cc1` (configuration not stated), the outcome was inactive.

Consider `COc1ccc(N(C(=O)Cc2cccs2)C(C(=O)NC2CCCC2)c2ccccc2C)cc1OC` (configuration not stated), for which the molecule was called inactive.
